PubChem BioAssay (NCI)
The panel holds about 79,000 compounds, 15% with a hit somewhere; the sample as a whole holds those more often. Unmarked numbers belong to inactive results. Calls of active or inactive are those of the source. Cut-off read from the data, not from the text of the source: active = growth inhibition above about 70%; inactive = the rest.

Experiment: NCI Yeast Anticancer Drug Screen. Data for the rad14 strain (AID 159);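 note: 0% = growth of vehicle-treated control cultures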
Details: S. cerevisiae rad14 strain growth inhibition; at 1.2 µM; hits give high values
Outline: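 Vehicle-treated cultures served as the baseline for growth inhibition of a DNA repair-mutant yeast strain exposed to each compound.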

Q: For COc1ccc2nc3cccc([N+](=O)[O-])c3c(NCCNCCN(C)C)c2c1, which growth inhibition is on record?
A: Its growth inhibition is -2%.

Q: With Cc1cccc(/C=N/NC(=S)NC2CCCCC2)n1 as the compound, how does the growth inhibition read?
A: Its growth inhibition is -7%.

Q: Which growth inhibition does the source give for COC(=O)C(=O)c1c(-c2ccc(Cl)c(Cl)c2)[nH]c2[nH]n(-c3ccccc3)c(=O)c2c1=O here?
A: Its growth inhibition is -1%.

Q: Which growth inhibition does the source give for c1ccc([P+](CCN2Cc3ccccc3C2)(c2ccccc2)c2ccccc2)cc1 here?
A: The growth inhibition was -22%.

Q: Which growth inhibition does the source give for Cc1cc(C)c2[s+]snc2c1 here?
A: The growth inhibition was 2%.

Q: With CC(C)(Br)C(=O)/C=C/c1ccccc1 as the compound, how does the growth inhibition read?
A: The growth inhibition was 6%.

Q: Which growth inhibition does the source give for Cc1ccc(S(=O)(=O)NC(=O)C2C(=O)CC3(CCCCC3)CC2=O)cc1 here?
A: The growth inhibition was -29%.

Q: For NC(=S)N1N=C2c3ccccc3CC[C@H]2[C@@H]1c1ccc(Cl)cc1, which growth inhibition is on record?
A: Its growth inhibition is -28%.

Q: Which growth inhibition does the source give for O=[N+]([O-])/C=C/c1cc2ccc3ccccc3c2[nH]1 here?
A: The growth inhibition was 11%.

Q: For O=C1C(=C2CCCC2)CCC1CN1CCCCC1 (configuration not stated), which growth inhibition is on record?
A: Its growth inhibition is 10%.

Q: Which growth inhibition does the source give for OC(CC(O)(C(F)(F)F)C(F)(F)F)c1ccc(C(O)CC(O)(C(F)(F)F)C(F)(F)F)cc1 (configuration not stated) here?
A: Its growth inhibition is 26%.

Q: For COc1cc2c(cc1OC)[C@@H](Nc1ccc(C#N)cc1)C1COC(=O)[C@@H]1C2c1cc(OC)c(O)c(OC)c1 (some centres not stated), which growth inhibition is on record?
A: Its growth inhibition is -12%.

Q: With O=c1cccccc1[O-].O=c1cccccc1[O-].O=c1cccccc1[O-].[Eu+3] as the compound, how does the growth inhibition read?
A: The growth inhibition was 3%.

Q: For O=C1c2ccccc2C(=O)c2sc(Nc3ccccc3Cl)nc21, which growth inhibition is on record?
A: Its growth inhibition is -19%.

Q: Which growth inhibition does the source give for NC(CCCCCCCCCCCCC(N)C(=O)c1ccccc1)C(=O)c1ccccc1 (configuration not stated) here?
A: The growth inhibition was -6%.

Q: With CC1=C(C)C(=O)C2=C(OCCO2)C1=O as the compound, how does the growth inhibition read?
A: Its growth inhibition is -1%.

Q: For c1ccc(-c2cc(C3CO3)c3ccccc3n2)cc1 (configuration not stated), which growth inhibition is on record?
A: The growth inhibition was -4%.

Q: Which growth inhibition does the source give for S=C1C(=Nc2ccccc2)N(c2ccccc2)/C(=N\c2ccccn2)N1c1ccccc1 here?
A: The growth inhibition was -4%.

Q: For CCC(OC(C)=O)C1CC(C(C)C)CCC1C (configuration not stated), which growth inhibition is on record?
A: The growth inhibition was 0%.

Q: For CC(C)=CCc1c2c(c(O)c3c(=O)c(-c4ccc(O)c(O)c4)coc13)C=CC(C)(C)O2, which growth inhibition is on record?
A: Its growth inhibition is -72%.

Q: With O=C(NC(N1CCN(c2cc3c(cc2F)c(=O)c(C(=O)O)cn3C2CC2)CC1)(C(F)(F)F)C(F)(F)F)c1ccccc1 as the compound, how does the growth inhibition read?
A: Its growth inhibition is -2%.

Q: For Fc1cc(F)c(F)c(S)c1F, which growth inhibition is on record?
A: The growth inhibition was -47%.

Q: Which growth inhibition does the source give for COc1ccc2cc3c4cc5c(cc4cc[n+]3cc2c1OC)OCO5 here?
A: Its growth inhibition is 18%.

Q: With CCCCCCCCNCCCCCCCC as the compound, how does the growth inhibition read?
A: Its growth inhibition is 50%.

Q: With Nc1cc(Cl)ccc1Nc1ccccc1 as the compound, how does the growth inhibition read?
A: Its growth inhibition is -7%.

Q: Which growth inhibition does the source give for O=C(/C(=C/c1ccc(O)cc1)c1ccccc1)c1ccccc1 here?
A: The growth inhibition was -2%.

Q: Which growth inhibition does the source give for O=Cc1ccccc1C=O here?
A: The growth inhibition was -17%.

Q: For C1=CCN([B-](c2ccccc2)[C+]2CCCCC2)C=C1, which growth inhibition is on record?
A: The growth inhibition was -1%.

Q: Which growth inhibition does the source give for CC/C(=C(\c1ccccc1)c1ccc(OCC[N+](C)(C)C)cc1)c1ccccc1 here?
A: The growth inhibition was 0%.

Q: With O=S(=O)(c1cccc(C(F)(F)F)c1)N1c2ccccc2-n2cccc2C1c1cccnc1 (configuration not stated) as the compound, how does the growth inhibition read?
A: Its growth inhibition is -51%.

Q: With Nc1ccc2c(c1)C(=O)c1c(F)cccc1-2 as the compound, how does the growth inhibition read?
A: The growth inhibition was 2%.

Q: Which growth inhibition does the source give for CN(C)/C(=N/C(=S)Nc1ccccc1)SCc1ccccc1 here?
A: Its growth inhibition is -4%.

Q: With CCN(CC)C(=S)N/N=C(\C)c1ccccc1O as the compound, how does the growth inhibition read?
A: Its growth inhibition is 3%.

Q: With CC(C)OC(=O)NNc1cc(Cl)ccc1Cl as the compound, how does the growth inhibition read?
A: Its growth inhibition is -4%.

Q: Which growth inhibition does the source give for CC(C)CCC[C@@H](C)[C@H]1CC[C@H]2[C@@H]3CC[C@H]4C[C@H](N)CC[C@]4(C)[C@H]3CC[C@]12C here?
A: The growth inhibition was -1%.

Q: With O=C1c2ccccc2-c2ccc(N=Cc3ccccc3)cc21 as the compound, how does the growth inhibition read?
A: The growth inhibition was 3%.

Same assay, conditions: S. cerevisiae rad14 strain growth inhibition; at 3.7 µM; hits give high values

Q: With COc1ccc2nc3cccc([N+](=O)[O-])c3c(NCCNCCN(C)C)c2c1 as the compound, how does the growth inhibition read?
A: Its growth inhibition is -2%.

Q: With Cc1cccc(/C=N/NC(=S)NC2CCCCC2)n1 as the compound, how does the growth inhibition read?
A: Its growth inhibition is -15%.

Q: Which growth inhibition does the source give for COC(=O)C(=O)c1c(-c2ccc(Cl)c(Cl)c2)[nH]c2[nH]n(-c3ccccc3)c(=O)c2c1=O here?
A: The growth inhibition was -1%.

Q: For c1ccc([P+](CCN2Cc3ccccc3C2)(c2ccccc2)c2ccccc2)cc1, which growth inhibition is on record?
A: Its growth inhibition is 13%.

Q: For Cc1cc(C)c2[s+]snc2c1, which growth inhibition is on record?
A: Its growth inhibition is 4%.

Q: For CC(C)(Br)C(=O)/C=C/c1ccccc1, which growth inhibition is on record?
A: The growth inhibition was 14%.

Q: With Cc1ccc(S(=O)(=O)NC(=O)C2C(=O)CC3(CCCCC3)CC2=O)cc1 as the compound, how does the growth inhibition read?
A: The growth inhibition was -44%.

Q: Which growth inhibition does the source give for NC(=S)N1N=C2c3ccccc3CC[C@H]2[C@@H]1c1ccc(Cl)cc1 here?
A: The growth inhibition was -20%.

Q: Which growth inhibition does the source give for O=[N+]([O-])/C=C/c1cc2ccc3ccccc3c2[nH]1 here?
A: Its growth inhibition is 27%.

Q: With O=C1C(=C2CCCC2)CCC1CN1CCCCC1 (configuration not stated) as the compound, how does the growth inhibition read?
A: The growth inhibition was 10%.

Q: Which growth inhibition does the source give for OC(CC(O)(C(F)(F)F)C(F)(F)F)c1ccc(C(O)CC(O)(C(F)(F)F)C(F)(F)F)cc1 (configuration not stated) here?
A: The growth inhibition was 19%.

Q: For COc1cc2c(cc1OC)[C@@H](Nc1ccc(C#N)cc1)C1COC(=O)[C@@H]1C2c1cc(OC)c(O)c(OC)c1 (some centres not stated), which growth inhibition is on record?
A: Its growth inhibition is -8%.

Q: With O=c1cccccc1[O-].O=c1cccccc1[O-].O=c1cccccc1[O-].[Eu+3] as the compound, how does the growth inhibition read?
A: Its growth inhibition is 7%.

Q: Which growth inhibition does the source give for O=C1c2ccccc2C(=O)c2sc(Nc3ccccc3Cl)nc21 here?
A: The growth inhibition was 26%.

Q: With NC(CCCCCCCCCCCCC(N)C(=O)c1ccccc1)C(=O)c1ccccc1 (configuration not stated) as the compound, how does the growth inhibition read?
A: Its growth inhibition is -12%.

Q: For CC1=C(C)C(=O)C2=C(OCCO2)C1=O, which growth inhibition is on record?
A: Its growth inhibition is -1%.

Q: For c1ccc(-c2cc(C3CO3)c3ccccc3n2)cc1 (configuration not stated), which growth inhibition is on record?
A: The growth inhibition was -4%.

Q: With S=C1C(=Nc2ccccc2)N(c2ccccc2)/C(=N\c2ccccn2)N1c1ccccc1 as the compound, how does the growth inhibition read?
A: Its growth inhibition is -2%.

Q: Which growth inhibition does the source give for CCC(OC(C)=O)C1CC(C(C)C)CCC1C (configuration not stated) here?
A: Its growth inhibition is 0%.

Q: For CC(C)=CCc1c2c(c(O)c3c(=O)c(-c4ccc(O)c(O)c4)coc13)C=CC(C)(C)O2, which growth inhibition is on record?
A: Its growth inhibition is -68%.

Q: For O=C(NC(N1CCN(c2cc3c(cc2F)c(=O)c(C(=O)O)cn3C2CC2)CC1)(C(F)(F)F)C(F)(F)F)c1ccccc1, which growth inhibition is on record?
A: Its growth inhibition is -1%.

Q: For Fc1cc(F)c(F)c(S)c1F, which growth inhibition is on record?
A: The growth inhibition was -44%.

Q: With COc1ccc2cc3c4cc5c(cc4cc[n+]3cc2c1OC)OCO5 as the compound, how does the growth inhibition read?
A: The growth inhibition was 46%.

Q: Which growth inhibition does the source give for CCCCCCCCNCCCCCCCC here?
A: The growth inhibition was 82% (active).

Q: With Nc1cc(Cl)ccc1Nc1ccccc1 as the compound, how does the growth inhibition read?
A: The growth inhibition was -13%.

Q: With O=C(/C(=C/c1ccc(O)cc1)c1ccccc1)c1ccccc1 as the compound, how does the growth inhibition read?
A: Its growth inhibition is 0%.

Q: For O=Cc1ccccc1C=O, which growth inhibition is on record?
A: The growth inhibition was -12%.

Q: With C1=CCN([B-](c2ccccc2)[C+]2CCCCC2)C=C1 as the compound, how does the growth inhibition read?
A: The growth inhibition was -2%.

Q: Which growth inhibition does the source give for CC/C(=C(\c1ccccc1)c1ccc(OCC[N+](C)(C)C)cc1)c1ccccc1 here?
A: The growth inhibition was 88% (active).

Q: With O=S(=O)(c1cccc(C(F)(F)F)c1)N1c2ccccc2-n2cccc2C1c1cccnc1 (configuration not stated) as the compound, how does the growth inhibition read?
A: Its growth inhibition is -17%.

Q: Which growth inhibition does the source give for Nc1ccc2c(c1)C(=O)c1c(F)cccc1-2 here?
A: The growth inhibition was 7%.

Q: For CN(C)/C(=N/C(=S)Nc1ccccc1)SCc1ccccc1, which growth inhibition is on record?
A: Its growth inhibition is -5%.

Q: With CCN(CC)C(=S)N/N=C(\C)c1ccccc1O as the compound, how does the growth inhibition read?
A: The growth inhibition was -22%.

Q: For CC(C)OC(=O)NNc1cc(Cl)ccc1Cl, which growth inhibition is on record?
A: The growth inhibition was 3%.

Q: With CC(C)CCC[C@@H](C)[C@H]1CC[C@H]2[C@@H]3CC[C@H]4C[C@H](N)CC[C@]4(C)[C@H]3CC[C@]12C as the compound, how does the growth inhibition read?
A: Its growth inhibition is 1%.

Q: With O=C1c2ccccc2-c2ccc(N=Cc3ccccc3)cc21 as the compound, how does the growth inhibition read?
A: The growth inhibition was 2%.
